Assay results reported in article PMC7862700, “An all-to-all approach to the identification of sequence-specific readers for epigenetic DNA modifications on cytosine”.

Experiments:
Test in all cases: DAPPL (digital affinity profiling via proximity ligation, sequencing); 10 mM Tris-HCl pH 7.5, 50 mM NaCl, 1 mM DTT, 4% glycerol, room temperature, 30 min; GST-TFs on glutathione beads, 16-mer random dsDNA library, 0.1% formaldehyde crosslink after washing; high values mean tight binding
Conditions in all cases: protein: recombinant; tags: N-terminal GST; dsDNA, one strand shown
[1] = biological target: ETV1 (Homo sapiens, UniProt P50549 1-477)
Summary of the method: (§1)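 Pools of DNA-barcoded human transcription factors, expressed in yeast as GST fusions on glutathione beads and combined with a tag-only sample, were incubated with 200 nmole of a 16-mer random double-stranded DNA library. Incubation took 30 min at room temperature in Tris/NaCl/DTT/glycerol buffer and was followed by washing, 0.1% formaldehyde crosslinking, proximity ligation (BsaI/T4 ligase, 1 h, 37 °C), PCR amplification and sequencing on an Illumina NextSeq500. Binding signal is the ratio of a hexamer's read frequency for a factor to its frequency for the tag-only sample.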

[2] = biological target: T1, ERF (Homo sapiens, UniProt P50548 1-548)
T1 sequence: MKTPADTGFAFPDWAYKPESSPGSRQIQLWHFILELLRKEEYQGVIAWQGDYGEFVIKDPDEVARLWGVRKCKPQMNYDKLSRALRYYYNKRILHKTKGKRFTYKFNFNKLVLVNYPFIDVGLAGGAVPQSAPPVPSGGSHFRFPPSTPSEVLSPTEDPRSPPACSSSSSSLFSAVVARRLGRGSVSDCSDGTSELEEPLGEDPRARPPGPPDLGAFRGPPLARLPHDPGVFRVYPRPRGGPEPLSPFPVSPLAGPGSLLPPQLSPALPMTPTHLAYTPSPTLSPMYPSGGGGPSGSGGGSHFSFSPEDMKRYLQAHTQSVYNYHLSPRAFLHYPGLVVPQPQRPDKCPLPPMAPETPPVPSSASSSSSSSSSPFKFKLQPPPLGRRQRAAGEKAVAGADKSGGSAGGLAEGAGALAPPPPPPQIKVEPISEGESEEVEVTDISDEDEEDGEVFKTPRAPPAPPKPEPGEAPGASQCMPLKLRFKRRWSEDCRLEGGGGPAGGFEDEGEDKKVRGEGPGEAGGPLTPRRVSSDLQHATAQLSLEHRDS
Summary of the method: as §1

[3] = biological target: T2, ETV3L (Homo sapiens, UniProt Q6ZN32 1-361)
T2 sequence: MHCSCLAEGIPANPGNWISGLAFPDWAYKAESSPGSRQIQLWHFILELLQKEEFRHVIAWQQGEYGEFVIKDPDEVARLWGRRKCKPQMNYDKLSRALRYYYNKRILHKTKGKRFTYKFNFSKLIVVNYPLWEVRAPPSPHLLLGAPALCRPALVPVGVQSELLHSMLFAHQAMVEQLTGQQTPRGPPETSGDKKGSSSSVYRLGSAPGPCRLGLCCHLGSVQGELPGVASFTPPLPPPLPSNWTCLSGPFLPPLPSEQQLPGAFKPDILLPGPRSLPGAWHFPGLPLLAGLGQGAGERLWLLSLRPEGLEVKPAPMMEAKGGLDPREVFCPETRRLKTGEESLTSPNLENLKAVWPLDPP
Summary of the method: as §1

[4] = biological target: T3, ETS2 (Homo sapiens, UniProt P15036 1-469)
T3 sequence: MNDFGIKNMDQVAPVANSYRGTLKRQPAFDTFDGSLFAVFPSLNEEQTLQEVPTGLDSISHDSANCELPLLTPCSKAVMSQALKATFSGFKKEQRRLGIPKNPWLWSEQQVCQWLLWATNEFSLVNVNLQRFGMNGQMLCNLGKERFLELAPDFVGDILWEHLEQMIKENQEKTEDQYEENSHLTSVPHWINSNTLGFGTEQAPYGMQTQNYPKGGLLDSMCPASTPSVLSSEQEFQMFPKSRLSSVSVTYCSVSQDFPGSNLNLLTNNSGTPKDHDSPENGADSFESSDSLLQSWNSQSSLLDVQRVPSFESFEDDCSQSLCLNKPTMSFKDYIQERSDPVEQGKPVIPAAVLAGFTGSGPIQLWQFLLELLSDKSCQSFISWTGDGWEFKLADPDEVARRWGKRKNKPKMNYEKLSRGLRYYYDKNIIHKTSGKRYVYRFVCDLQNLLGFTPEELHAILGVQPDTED
Summary of the method: as §1

[5] = biological target: T4, SPDEF (Homo sapiens, UniProt O95238 1-335)
T4 sequence: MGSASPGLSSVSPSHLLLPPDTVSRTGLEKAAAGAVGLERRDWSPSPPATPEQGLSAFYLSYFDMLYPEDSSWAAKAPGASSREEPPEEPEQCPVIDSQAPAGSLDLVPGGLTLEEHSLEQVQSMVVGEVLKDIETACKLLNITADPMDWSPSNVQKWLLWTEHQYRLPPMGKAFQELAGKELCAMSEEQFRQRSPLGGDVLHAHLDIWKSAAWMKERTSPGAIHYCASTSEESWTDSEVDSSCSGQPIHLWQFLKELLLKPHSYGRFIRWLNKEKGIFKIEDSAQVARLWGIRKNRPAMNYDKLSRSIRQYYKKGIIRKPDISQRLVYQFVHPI
Summary of the method: as §1

[6] = biological target: T5, ETV7 (Homo sapiens, UniProt Q9Y603 1-341)
T5 sequence: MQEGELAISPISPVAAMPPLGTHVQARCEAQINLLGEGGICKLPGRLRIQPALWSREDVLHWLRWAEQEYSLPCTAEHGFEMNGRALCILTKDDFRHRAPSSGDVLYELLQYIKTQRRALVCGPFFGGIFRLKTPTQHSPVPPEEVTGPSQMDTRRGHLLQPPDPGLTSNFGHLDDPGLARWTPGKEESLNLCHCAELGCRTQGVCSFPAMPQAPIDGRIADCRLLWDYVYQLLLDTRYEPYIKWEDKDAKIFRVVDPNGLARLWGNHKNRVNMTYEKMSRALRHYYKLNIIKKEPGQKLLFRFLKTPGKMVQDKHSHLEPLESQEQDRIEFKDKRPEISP
Summary of the method: as §1

[7] = biological target: T6, ELF5 (Homo sapiens, UniProt Q9UKW6-2 1-255)
T6 sequence: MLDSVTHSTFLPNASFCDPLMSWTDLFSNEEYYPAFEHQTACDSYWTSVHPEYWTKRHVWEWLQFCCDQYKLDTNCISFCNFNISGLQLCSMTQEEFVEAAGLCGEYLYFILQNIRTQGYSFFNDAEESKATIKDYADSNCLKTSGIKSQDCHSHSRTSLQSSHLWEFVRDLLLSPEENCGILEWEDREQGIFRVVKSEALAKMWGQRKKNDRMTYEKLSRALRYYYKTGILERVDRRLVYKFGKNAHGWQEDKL
Summary of the method: as §1

[8] = biological target: T7, ETV3 (Homo sapiens, UniProt P41162-2 1-143)
T7 sequence: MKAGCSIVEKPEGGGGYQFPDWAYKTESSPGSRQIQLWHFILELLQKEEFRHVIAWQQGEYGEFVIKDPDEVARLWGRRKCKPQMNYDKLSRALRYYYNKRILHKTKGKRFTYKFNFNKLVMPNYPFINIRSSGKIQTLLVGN
Summary of the method: as §1

[9] = biological target: ETV6 (Homo sapiens, UniProt P41212 1-452)
Summary of the method: as §1

Chain of ETV1 (P50549 whole entry, the tested form may be a part): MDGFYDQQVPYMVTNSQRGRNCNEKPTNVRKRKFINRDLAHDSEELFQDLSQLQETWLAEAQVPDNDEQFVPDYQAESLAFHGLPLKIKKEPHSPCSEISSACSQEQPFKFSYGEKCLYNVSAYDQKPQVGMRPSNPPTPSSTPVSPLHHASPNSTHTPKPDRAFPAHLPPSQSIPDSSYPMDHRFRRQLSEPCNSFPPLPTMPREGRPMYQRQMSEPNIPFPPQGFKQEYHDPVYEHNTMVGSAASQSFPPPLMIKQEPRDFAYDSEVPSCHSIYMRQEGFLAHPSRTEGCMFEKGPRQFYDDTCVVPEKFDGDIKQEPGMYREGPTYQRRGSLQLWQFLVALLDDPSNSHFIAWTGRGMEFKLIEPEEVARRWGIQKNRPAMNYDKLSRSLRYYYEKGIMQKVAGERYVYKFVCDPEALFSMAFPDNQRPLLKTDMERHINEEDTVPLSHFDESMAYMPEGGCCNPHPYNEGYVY
Chain of ETV6 (P41212 whole entry): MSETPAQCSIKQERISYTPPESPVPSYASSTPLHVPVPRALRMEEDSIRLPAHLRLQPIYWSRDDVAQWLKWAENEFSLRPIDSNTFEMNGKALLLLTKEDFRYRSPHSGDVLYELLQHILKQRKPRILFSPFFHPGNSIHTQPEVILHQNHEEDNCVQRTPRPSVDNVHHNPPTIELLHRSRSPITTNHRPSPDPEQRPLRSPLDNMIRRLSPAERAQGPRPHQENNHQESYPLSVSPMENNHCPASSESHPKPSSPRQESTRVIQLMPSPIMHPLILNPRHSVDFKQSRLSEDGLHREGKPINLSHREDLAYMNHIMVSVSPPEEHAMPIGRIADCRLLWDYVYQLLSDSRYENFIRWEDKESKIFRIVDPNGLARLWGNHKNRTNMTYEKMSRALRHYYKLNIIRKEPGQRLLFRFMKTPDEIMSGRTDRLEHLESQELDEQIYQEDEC

Which binding signal [1] does the source give for CTGGCT here?
The binding signal was 1.1 fold enrichment (6-mer frequency, TF over GST control).

What about the binding signal [2] of the same sequence?
The binding signal was 1.43 fold enrichment (6-mer frequency, TF over GST control).

And the binding signal [3]?
Its binding signal is 1.3 fold enrichment (6-mer frequency, TF over GST control).

And the binding signal [4]?
Its binding signal is 1.19 fold enrichment (6-mer frequency, TF over GST control).

What about the binding signal [5] of the same sequence?
Its binding signal is 1.23 fold enrichment (6-mer frequency, TF over GST control).

And the binding signal [6]?
The binding signal was 1.38 fold enrichment (6-mer frequency, TF over GST control).

And the binding signal [7]?
Its binding signal is 1.19 fold enrichment (6-mer frequency, TF over GST control).

What about the binding signal [8] of the same sequence?
Its binding signal is 1.18 fold enrichment (6-mer frequency, TF over GST control).

And the binding signal [9]?
The binding signal was 1.18 fold enrichment (6-mer frequency, TF over GST control).
